# Results from PubChem BioAssay.
# Values joined by “and” are separate entries in the source; they are usually repeats but may differ in a detail not shown here. Identical values can stand only once. Active and inactive are the calls of the source. Cut-off read from the data, not from the text of the source, unless noted: active = inhibition above about 80%; inactive = the rest.
# What was measured:
# [1] = sensitizers of A549 cells to miR-34 induction, primary screen, imaging, A549 dox-inducible miR-34, nuclei and caspase counts (AID 1347080;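 active = compounds whose cell count with miR-34 switched on is under 0.7 times the count with it off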); details: A549 miR-34 inducible, Hoechst nuclei count, 48 h
# [2] = survival rescue of mitochondrial mutant cells in low glucose, primary screen, MELAS cybrids, Rieske KO mouse fibroblasts, CellTiter-Glo (AID 1508586;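 active = mean z-score across replicates of 1.96 or higher in either the MELAS or the Rieske mutant cell line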;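 note: z relative to plate mean and SD of compound and empty wells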)
# [3] = viability rescue of complex I mutant cybrids, primary screen, cell-based, galactose medium, ATP luminescence (AID 1645843;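 active = z-score of at least 1.8 in each of two replicates, scored against plate mean and spread of sample wells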;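 note: positive z means more ATP and so rescue of galactose-driven cybrid death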); details: complex I mutant cybrid cells, 72 h, stronger effect = higher value
# [4] = LFS_MB_P medulloblastoma growth inhibition, cell-based, chromothripsis tumors, cisplatin or BGB combos (AID 1671449); details: LFS_MB_P medulloblastoma cells;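 note: cells exposed for 96 hours; 0% = vehicle DMSO and 100% = killing by high DMSO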
# [5] = HDN33 neuroblastoma growth inhibition, cell-based, chromothripsis tumors, cisplatin or BGB combos (AID 1671450); details: HDN33 neuroblastoma cells, stronger effect = higher value;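 note: cells exposed to compound for four days; 0% = vehicle DMSO and 100% = cell killing by high DMSO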
# [6] = ICB984 medulloblastoma cell growth inhibition, synergistic combos for chromothripsis tumors, cisplatin or BGB combos (AID 1671451; call rule not given here;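 note: cells exposed for 96 hours before readout; 0% = vehicle DMSO and 100% = killing by high DMSO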); details: ICB984 medulloblastoma cells, drug combinations, stronger effect = higher value
# [7] = LFS_MB_1R medulloblastoma cell growth inhibition, synergistic combos for chromothripsis tumors, cisplatin or BGB combos (AID 1671452); details: LFS_MB_1R medulloblastoma cells, stronger effect = higher value;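 note: cells exposed for 96 hours before readout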
# [8] = HTB85 osteosarcoma cell growth inhibition, synergistic combos for chromothripsis tumors, BGB or cisplatin IC20 combos (AID 1671453); details: HTB85 osteosarcoma cells, drug combinations, stronger effect = higher value;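 note: cells exposed for 96 hours before readout; 0% = vehicle DMSO and 100% = high DMSO killing control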
# [9] = CRL2098 osteosarcoma cell growth inhibition, synergistic combos for chromothripsis tumors, BGB or cisplatin IC20 combos (AID 1671454); details: CRL2098 osteosarcoma cells, drug combinations, stronger effect = higher value;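 note: cells exposed for 96 h before readout; 0% = vehicle DMSO and 100% = killing by high DMSO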
# [10] = HD-MB03 medulloblastoma cell growth inhibition, synergistic combos for chromothripsis tumors, BGB or cisplatin IC20 combos (AID 1671455; in the data active = inhibition above about 83%;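 note: 0% = vehicle DMSO and 100% = high DMSO as cytotoxic control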); details: HD-MB03 medulloblastoma cells, stronger effect = higher value
# [11] = UWB1.289 ovarian carcinoma cell growth inhibition, synergistic combos for chromothripsis tumors, BGB or cisplatin combos (AID 1671456); details: UWB1.289 ovarian carcinoma cells, stronger effect = higher value;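 note: cells exposed to compound for four days; 0% = vehicle DMSO and 100% = killing by high DMSO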
# [12] = LFS_MB_2R medulloblastoma cell growth inhibition, synergistic combos for chromothripsis tumors, cisplatin combos (AID 1671457); details: LFS_MB_2R medulloblastoma cells, stronger effect = higher value;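 note: cells exposed to compound for four days before readout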
# [13] = MDA-MB-436 breast carcinoma cell growth inhibition, synergistic combos for chromothripsis tumors, BGB or cisplatin combos (AID 1671458; call rule not given here;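 note: cells exposed for 96 hours; 0% = vehicle DMSO and 100% = killing by high DMSO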); details: MDA-MB-436 breast carcinoma growth inhibition, drug combinations, stronger effect = higher value
# [14] = UWB1.289_BRCA1 ovarian cancer growth, cell-based, BGB or cisplatin combinations (AID 1671459); details: UWB1.289 BRCA1 ovarian carcinoma, drug combinations, stronger effect = higher value
# [15] = human astrocyte viability loss, single and combined drugs, cytotoxicity control for chromothriptic childhood tumor combination screen, cell-based, BGB or cisplatin IC20 combos (AID 1671460); details: Human astrocytes, drug combinations, stronger effect = higher value;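 note: cells exposed to compounds for 96 hours before viability readout; 0% = vehicle and 100% = killing control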
# [16] = growth inhibition of BT084 medulloblastoma cells, cell-based, ICGC_MB145, cisplatin and BGB IC40 combos (AID 1671461); details: drug combinations, stronger effect = higher value;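 note: cells exposed to drugs for 96 hours; 0% = vehicle DMSO and 100% = high DMSO full killing control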
# [17] = growth inhibition of RCMB18 medulloblastoma cells, cell-based, cisplatin and BGB IC40 combos (AID 1671462); details: stronger effect = higher value;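 note: cells exposed to compound for four days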
# [18] = growth inhibition of CRL1545 osteosarcoma cells, cell-based, cisplatin and BGB IC20 combos (AID 1671464); details: stronger effect = higher value;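 note: cells exposed to compound for 96 hours before readout; 0% = vehicle DMSO and 100% = high DMSO killing control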
# [19] = liver-stage malaria parasite growth inhibition, primary screen, cell-based, HepG2, luciferase luminescence, HepG2 viability (AID 624349; in the data active = parasite load remaining mostly below about 12%, no sharp cut-off; inactive = mostly above about 10%;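 note: 100% = mean of DMSO negative control wells on the same plate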); details: P. berghei liver stage in HepG2, luciferase luminescence, concentration not given here; parasite load remaining: stronger effect = lower value; viability: measured here: HepG2 viability without parasites
# [20] = stronger effect = lower value, cell number ratio, induced over uninduced
# [21] = measured here: relative caspase fold change +Dox/-Dox
# [22] = measured here: total cells with miR-34 induction, stronger effect = lower value
# [23] = measured here: total cells without miR-34 induction
# [24] = MELAS cybrid survival, CellTiter-Glo 48 h, stronger effect = higher value
# [25] = Rieske KO mouse fibroblast survival, CellTiter-Glo 72 h
# [26] = measured here: combination with BGB IC40, at 0.05 µM
# [27] = measured here: with BGB IC20 combination, at 0.5 µM
# [28] = measured here: with cisplatin IC20 combination, at 0.5 µM
# [29] = measured here: combination with cisplatin, at 0.5 µM
# [30] = measured here: combination with cisplatin, at 5 µM
smiles,measurement,setting,value
Cc1cn(C2C=CC(CO)O2)c(=O)[nH]c1=O (configuration not stated),fold change,[1]; [20],0.962 (inactive) and 0.935 (inactive)
same,fold change,[1]; [21],1.05 and 0.911
same,cell count,[1]; [22],8970 and 7330
same,cell count,[1]; [23],9320 and 7840
same,z-score,[2]; [24],-0.48 (inactive)
same,z-score,[2]; [25],0.518
same,z-score,[3],0.42 (inactive)
same,inhibition,"[4]; at 0.5 µM, stronger effect = higher value",-20.9% (inactive)
same,inhibition,"[4]; measured here: combination with BGB IC20, at 0.005 µM",-5.29%
same,inhibition,"[4]; measured here: combination with BGB IC40, at 0.005 µM",-35%
same,inhibition,[4]; [26],-15.2%
same,inhibition,"[4]; measured here: combination with cisplatin, at 0.5 µM, stronger effect = higher value",-28.2%
same,inhibition,"[4]; measured here: combination with cisplatin, at 5 µM, stronger effect = higher value",-24.4%
same,inhibition,"[5]; BGB combo, at 5 µM",-42.2%
same,inhibition,[5]; at 0.5 µM,-34.4% (inactive)
same,inhibition,"[5]; cisplatin combo, at 5 µM",-46.6%
same,inhibition,[5]; [27],-50.9%
same,inhibition,[5]; [28],-24.2%
same,inhibition,"[5]; single agent, at 5 µM",-41%
same,inhibition,"[6]; BGB IC20 combo, at 0.005 µM",-4.4%
same,inhibition,"[6]; BGB IC40 combo, at 0.005 µM",-46.7%
same,inhibition,"[6]; BGB IC40 combo, at 0.05 µM",-3.74%
same,inhibition,[6]; at 0.5 µM,-26.7% (inactive)
same,inhibition,"[6]; cisplatin combo, at 0.05 µM",-6.64%
same,inhibition,"[6]; cisplatin combo, at 0.5 µM",-35.4%
same,inhibition,"[6]; cisplatin combo, at 5 µM",-36.2%
same,inhibition,"[6]; measured here: 5 uM single agent, at 5 µM",-29.8%
same,inhibition,[7]; at 0.5 µM,-29.1% (inactive)
same,inhibition,[7]; [26],-18.5%
same,inhibition,[7]; [29],-42.3%
same,inhibition,[7]; [30],-74.7%
same,inhibition,[8]; at 0.5 µM,-32.3% (inactive)
same,inhibition,"[8]; measured here: with BGB IC20, at 0.5 µM",-52.5%
same,inhibition,"[8]; measured here: with BGB IC20, at 5 µM",-73.7%
same,inhibition,"[8]; measured here: with cisplatin IC20, at 0.5 µM",-25.1%
same,inhibition,"[8]; measured here: with cisplatin IC20, at 5 µM",-14.5%
same,inhibition,"[8]; single agent, at 5 µM",6.05%
same,inhibition,[9]; at 0.5 µM,-98.7% (inactive)
same,inhibition,"[9]; measured here: combination with BGB at IC20, at 0.5 µM",-91.8%
same,inhibition,"[9]; measured here: combination with cisplatin at IC20, at 0.5 µM",-105%
same,inhibition,[10]; at 0.5 µM,-18.8% (inactive)
same,inhibition,"[10]; measured here: combo with BGB at IC20, at 0.5 µM",-15.9%
same,inhibition,"[10]; measured here: combo with cisplatin at IC20, at 0.5 µM",-28%
same,inhibition,[11]; at 0.5 µM,-10.5% (inactive)
same,inhibition,"[11]; measured here: inhibition with BGB combination, at 0.05 µM",-4.7%
same,inhibition,"[11]; measured here: inhibition with cisplatin combination, at 0.05 µM",-16.8%
same,inhibition,[12]; at 0.5 µM,-12.5% (inactive)
same,inhibition,[12]; [29],-17.8%
same,inhibition,[12]; [30],-34.1%
same,inhibition,[13]; at 0.5 µM,-24% (inactive)
same,inhibition,"[13]; measured here: BGB combination, at 0.5 µM",-19.7%
same,inhibition,"[13]; measured here: BGB combination, at 5 µM",-23.5%
same,inhibition,"[13]; measured here: cisplatin combination, at 0.5 µM",-37.6%
same,inhibition,"[13]; measured here: cisplatin combination, at 5 µM",-21%
same,inhibition,"[14]; BGB combination, concentration series, at 5 µM",-25.5%
same,inhibition,[14]; at 0.5 µM,-15.9% (inactive)
same,inhibition,"[14]; cisplatin combination, concentration series, at 5 µM",-8.88%
same,inhibition,[15]; at 0.5 µM,-7.19% (inactive)
same,inhibition,"[15]; measured here: combo with BGB IC20, at 0.5 µM",-8.45%
same,inhibition,"[15]; measured here: combo with cisplatin IC20, at 0.5 µM",-23.8%
same,inhibition,[16]; at 0.5 µM,-17.7% (inactive)
same,inhibition,"[16]; cisplatin combination, at 0.5 µM",-7.07%
same,inhibition,"[16]; cisplatin combination, at 5 µM",-5.39%
same,inhibition,"[16]; measured here: BGB IC40 combination 0.05 uM, at 0.05 µM",-19.6%
same,inhibition,"[16]; single agent, at 5 µM",-14%
same,inhibition,[17]; at 0.5 µM,-28.5% (inactive)
same,inhibition,"[17]; cisplatin combo, at 5 µM",-44.1%
same,inhibition,"[17]; measured here: BGB IC40 combination, at 0.05 µM",-19.7%
same,inhibition,[17]; [29],-44.8%
same,inhibition,"[17]; single agent, at 5 µM",-28.1%
same,inhibition,[18]; at 0.5 µM,-40.6% (inactive)
same,inhibition,[18]; [27],-40.6%
same,inhibition,[18]; [28],-43.7%
same,inhibition,"[18]; single agent, at 0.05 µM",-24.2%
same,inhibition,"[18]; single agent, at 5 µM",-21.8%
CCC(=O)OCC(=O)[C@@]1(OC(=O)CC)[C@@H](C)C[C@H]2[C@@H]3CCC4=CC(=O)C=C[C@]4(C)C3(F)[C@@H](O)C[C@@]21C (some centres not stated),parasite load remaining,[19],19.5% (inactive)
same,viability,[19],67%
same,fold change,[1]; [20],0.837 (inactive)
same,fold change,[1]; [21],1.41
same,cell count,[1]; [22],6650
same,cell count,[1]; [23],7940
same,z-score,[2]; [24],0.189 (inactive)
same,z-score,[2]; [25],1.36
same,z-score,[3],0.155 (inactive)
O=C(OC1CC2CC3C[C@@H](C1)N2CC3=O)c1c[nH]c2ccccc12 (some centres not stated),parasite load remaining,[19],57.9% (inactive)
same,viability,[19],134%
same,fold change,[1]; [20],0.838 (inactive)
same,fold change,[1]; [21],1.48
same,cell count,[1]; [22],8850
same,cell count,[1]; [23],10600
same,z-score,[2]; [24],-0.0411 (inactive)
same,z-score,[2]; [25],-0.329
same,z-score,[3],1.09 (inactive)
COC(=O)c1ccccc1O,parasite load remaining,[19],53.2% (inactive)
same,viability,[19],98%
same,fold change,[1]; [20],0.851 (inactive)
same,fold change,[1]; [21],1.32
same,cell count,[1]; [22],10100
same,cell count,[1]; [23],11800
same,z-score,[2]; [24],-0.407 (inactive)
same,z-score,[2]; [25],-0.367
same,z-score,[3],0.47 (inactive)
